From PubChem BioAssay (NCATS) come the findings set out here.

Assay [1] addresses Glutathione peroxidase 1 (Homo sapiens) (UniProt P07203). Kind of assay: Primary qHTS Assay for Inhibitors of Recombinant Selenoprotein Glutathione Peroxidase 1 (GPX1) (AID 1845191). Further: nearly all actives have a fitted effect of over 65% in size. On activity, negative = inhibition: on the % scale 0 is the no-effect control and ±100 the full control effect. The procedure, abridged:
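GR-coupled assay: compounds preincubated 30 min at room temperature with GPX1, then reaction started with CHP; final 10 nM GPX1, 1 mM GSH, 0.5 mM CHP, 0.5 mM NADPH, 100 nM GR, 0.01% BSA, pH 7.5 Tris buffer. NADPH fluorescence (340/450 nm) read at 0 and 15 min.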

Assay [2] deals with Phospholipid hydroperoxide glutathione peroxidase GPX4 (Homo sapiens) (UniProt P36969). Kind of assay: Primary qHTS Assay for Inhibitors of Recombinant Selenoprotein Glutathione Peroxidase 4 (GPX4) (AID 1845192). Further: nearly all actives have a fitted effect of over 65% in size. On activity change, negative = inhibition: series mostly up to about 50 µM; on the % scale 0 is the no-effect control and ±100 the full control effect. The procedure, abridged: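 GR-coupled assay: recombinant GPX4 preincubated 30 min with compound at room temperature; final 200 nM GPX4, 1 mM GSH, 0.5 mM cumene hydroperoxide, 0.5 mM NADPH, 100 nM GR, 0.01% BSA, pH 7.5 Tris. NADPH fluorescence (340/450 nm) read at 0 and 15 min.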
Phospholipid hydroperoxide glutathione peroxidase GPX4 (Homo sapiens), sequence (P36969 whole entry, looked up): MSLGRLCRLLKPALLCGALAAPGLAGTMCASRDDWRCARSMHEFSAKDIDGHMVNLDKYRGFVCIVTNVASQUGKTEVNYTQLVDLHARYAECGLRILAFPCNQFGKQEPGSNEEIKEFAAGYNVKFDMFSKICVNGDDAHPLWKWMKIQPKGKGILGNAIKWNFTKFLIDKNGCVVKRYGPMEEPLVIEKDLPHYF

The target of assay [3] is Luciferin 4-monooxygenase (Photinus pyralis) (UniProt P08659). Kind of assay: Primary firefly luciferase (FLuc) qHTS assay for identification of artifact compounds. (AID 1845220). Further: nearly all actives have a fitted effect of over 60% in size.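 On activity change, negative = inhibition: series mostly up to about 54 µM; plate controls were DMSO vehicle for no effect and no enzyme for full effect.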 Put shortly:
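D-luciferin and ATP (10 uM each, final) in Tris acetate buffer pH 7.6 were incubated with compounds for 15 min at room temperature. The reaction was started with 10 nM Photinus pyralis luciferase and luminescence read after 5 min. Percent inhibition was fitted to a 4-parameter Hill equation.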

Assay [4] in a line: Primary fluorescence-based thiol-reactive (MSTI) qHTS assay for identification of artifact compounds. (AID 1845221). Further: nearly all actives have a fitted effect of over 65% in size. Further: potency means the concentration at half of the fitted maximal effect.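 On activity change, negative = thiol reactive: series mostly up to about 54 µM; thiol-reactive compounds lower the probe fluorescence signal.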 The procedure, abridged:
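qHTS titration of compound; 4 uM MSTI, PBS pH 7.4, 2% DMSO; 1 h RT, dark; fluorescence 525/598 nm; normalized to Acetyl-MSTI and MSTI; 4-parameter Hill fit.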

In assay [5] the test system is Nanoluciferase (engineered Oplophorus gracilirostris luciferase). The experiment in a line: Primary Nanoluciferase (NLuc) qHTS assay for identification of artifact compounds. (AID 1845222).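 Further: series mostly up to about 54 µM; 0% = DMSO and -100% = no enzyme.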 Put shortly: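 Diluted conditioned medium from NLuc-expressing S16 cells treated with compounds for 15 min at room temperature, then Nano-Glo substrate added; luminescence read after 5 min. Percent inhibition versus no-enzyme and DMSO controls fitted to 4-parameter Hill equation.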

A number with no mark means an inactive call. Results filed as inconclusive are left out. Activity calls are given as the source filed them. The call rests on the fitted dose curve; in most records, active means well fitted curve in the direction sought with a large enough effect; inconclusive means small, poorly fitted or top-dose-only effect, or another doubt; inactive means no such curve, though single readings can be large; an effect the other way counts as inactive or inconclusive.

Glutathione peroxidase 1 (Homo sapiens), sequence (P07203 whole entry, looked up): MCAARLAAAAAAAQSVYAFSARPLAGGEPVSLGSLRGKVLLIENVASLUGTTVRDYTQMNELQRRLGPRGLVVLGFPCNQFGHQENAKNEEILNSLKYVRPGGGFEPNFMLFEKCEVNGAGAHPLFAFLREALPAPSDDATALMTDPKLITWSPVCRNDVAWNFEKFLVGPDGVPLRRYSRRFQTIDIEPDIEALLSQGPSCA

`CC(=O)O[C@H]1[C@H](O[C@H]2CC[C@]34C[C@]35CC[C@]3(C)[C@@H]([C@@]6(C)CC[C@@H](C(C)(C)O)O6)[C@@H](O)C[C@@]3(C)[C@@H]5C[C@H](O[C@@H]3O[C@H](CO)[C@@H](O)[C@H](O)[C@H]3O)[C@H]4C2(C)C)OC[C@@H](OC(C)=O)[C@@H]1O`: the Potency result in assay [1], in assay [2], in assay [3], in assay [4] and in assay [5] was “inactive” each time.

For the compound `C=C1C(O)C(O)C2(CC3C(C)=CCC4C(C)(C(=O)O)CCCC34C)OC2C1O` (stereo not given), the Potency entry in assay [1], in assay [2], in assay [3] and in assay [5] was “inactive” each time. In addition, the Potency in assay [4] is 5.21 µM (active).

For `C/C(=C/CO)CC[C@H]1[C@]2(C)C[C@H](O)CC(C)(C)[C@H]2CC[C@]1(C)O`, the Potency entry in assay [1], in assay [2], in assay [3], in assay [4] and in assay [5] was “inactive” in each case.

On to `CC1CCC2C(C)(C)[C@H](O)CC[C@]2(C)C12Cc1c(O)cc3c(c1O2)CN(C(CCC(=O)O)C(=O)O)C3=O` (stereo not given in full), for which the Potency entry in assay [1], in assay [2], in assay [3], in assay [4] and in assay [5] was “inactive” throughout.

In the case of `CC(=O)OC1CC(C(C)(C)O)OC2CCC3(C)OC4=C(C(=O)C=C5C(C)C(OC(C)=O)C6(C)C(C)OC546)C(O)C3C12C` (stereo not given), the Potency result in assay [1], in assay [2], in assay [3], in assay [4] and in assay [5] was “inactive” each time.

For `CC(C)[C@@H](C(=O)O)N1Cc2c(cc(O)c3c2O[C@]2(C3)[C@H](C)CCC3C(C)(C)[C@H](O)[C@H](O)C[C@@]32C)C1=O` (stereo not given in full), the Potency result in assay [1], in assay [2], in assay [3], in assay [4] and in assay [5] was “inactive” in each case.

Consider `C=CC(C)(C)C12Nc3c(ccc4c3OC(C)(C)C=C4)C1(O)CC1C(=O)N3CCCC3C(=O)N12` (stereo not given), for which the Potency result in assay [1], in assay [2], in assay [3], in assay [4] and in assay [5] was “inactive” throughout.

With `CC(=O)C1CCC(=O)N1Cc1ccccc1` (stereo not given), the Potency entry in assay [1], in assay [2], in assay [3], in assay [4] and in assay [5] was “inactive” in each case.

For `COC(=O)C1=CO[C@@H](O[C@@H]2O[C@H](CO)[C@@H](O)[C@H](O)[C@H]2O)/C(=C\CO)[C@@H]1CC(=O)OCCc1ccc(O)cc1`, the Potency entry in assay [1], in assay [2], in assay [3] and in assay [5] was “inactive” each time. The Potency in assay [4] was 6.53 µM (active).

Consider `C=CC(C)(O)CC/C=C(\C)C(=O)O[C@@H]1[C@@H](O)[C@H](OC(C)(C=C)CC/C=C(\C)C(=O)O)O[C@H](CO)[C@H]1OC(=O)/C(C)=C/CCC(C)(O)C=C` (stereo not given in full), for which the Potency entry in assay [1], in assay [2], in assay [3], in assay [4] and in assay [5] was “inactive” in each case.

As to `Nc1ncnc2c1C(=O)N(c1ccc(C3CCC(CC(=O)O)CC3)cc1)CCO2` (stereo not given), the Potency result in assay [1], in assay [2], in assay [3], in assay [4] and in assay [5] was “inactive” each time.

Turning to `C=C1CC[C@@]2(OC1)O[C@H]1CC3[C@@H]4CC=C5C[C@H](O[C@H]6OC[C@@H](O)C(O)[C@@H]6O[C@@H]6O[C@@H](C)[C@H](O)[C@@H](O[C@@H]7O[C@H](CO)[C@@H](O)[C@H](O)[C@H]7O)[C@H]6O)C[C@@H](O)[C@]5(C)C4CC[C@]3(C)[C@H]1[C@@H]2C` (stereo not given in full), the Potency result in assay [1] and in assay [2] was “inactive” in each case. Further, in assay [3], the activity change, negative = inhibition was -10.8% [at 11.6 µM]. In addition, the activity change, negative = thiol reactive in assay [4] was 124% [at 11.5 µM]. For the same compound, in assay [5], the activity, negative = inhibition was -1.92% [at 11.6 µM].

Take `CC(O)C1CCC2C3CCC4CC(OC5OC(C(=O)O)C(O)C(O)C5O)CCC4(C)C3CCC12C` (stereo not given): the Potency entry in assay [1], in assay [2], in assay [3], in assay [4] and in assay [5] was “inactive” in each case.

On to `COc1ccc(CCC(=O)c2c(O)cc(O[C@@H]3O[C@H](CO)[C@@H](O)[C@H](O)[C@H]3O[C@@H]3O[C@@H](C)[C@H](O)[C@@H](O)[C@H]3O)cc2O)cc1O`, for which the Potency result in assay [1], in assay [2], in assay [3], in assay [4] and in assay [5] was “inactive” in each case.

Turning to `Cc1cc(CNC(=O)c2cc(C(=O)NCc3ccc(F)c(C)c3)ncn2)ccc1F`, the Potency result in assay [1], in assay [2], in assay [3], in assay [4] and in assay [5] was “inactive” in each case.

For the compound `CC1(C)C=Cc2c(ccc3c2[N+]([O-])=C2C3(O)CC34NC(=O)C5(CCCN5C3=O)CC4C2(C)C)O1` (stereo not given), the Potency entry in assay [1], in assay [2], in assay [3] and in assay [5] was “inactive” throughout. Further, the Potency in assay [4] is 4.12 µM (active).

In the case of `C[C@@H]1O[C@@H](O[C@H]2[C@H](O[C@H]3[C@H](O[C@H]4CC[C@@]5(C)C(CC[C@]6(C)C5CC=C5[C@@H]7CC(C)(C)CC(=O)[C@]7(C)CC[C@]56C)[C@@]4(C)CO)O[C@H](C(=O)O)[C@@H](O)[C@@H]3O)O[C@H](CO)[C@H](O)[C@@H]2O)[C@H](O)[C@H](O)[C@H]1O` (stereo not given in full), the Potency entry in assay [1] and in assay [2] was “inactive” each time. Also, the outcome in assay [3] was “inactive [at 11.6 µM]”. Also, in assay [4], the activity change, negative = thiol reactive is 40% [at 11.5 µM]. Besides, the activity, negative = inhibition in assay [5] is -0.78% [at 11.6 µM].

In the case of `COc1ccc(CC(NC(C)=O)C(=O)O)cc1` (stereo not given), the Potency entry in assay [1], in assay [2], in assay [3] and in assay [5] was “inactive” each time. Besides, in assay [4], the Potency was 4.74 µM (active).
